The record followed here is PubChem BioAssay (NCATS).

Inconclusive results are not listed. Values without a mark were called inactive. Calls come from the whole dose curve. Bounds are passed on as bounds.
Potency is the fitted concentration of half-maximal effect.

A short description of this assay: Cell Viability - HepG2 (AID 433).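 Note: potency for ATP loss meaning cytotoxicity.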 The note with it: qHTS. From the text: NIH Chemical Genomics Center [NCGC]
NIH Molecular Libraries Screening Centers Network [MLSCN]
National Institutes of Environmental Health Sciences [NIEHS]
National Toxicology Program [NTP]
We have developed a 1536-well cell-based assay for quantitative high throughput screening (qHTS) against a number of cell lines to determine in vitro cytotoxicity of small molecules. This particular assay uses the HepG2 cell line which is derived from hepatocellular carcinoma.
NCGC Assay Protocol Summary:
The CellTiter-Glo luminescent cell viability assay (Promega) is a homogeneous method to measure the number of viable cells in culture. The end point readout of this assay is based on quantitation of intracellular ATP, an indicator of metabolic activity, using the luciferase reaction. Luciferase catalyzes the oxidation of beetle Luciferin to oxyluciferin and light in the presence of ATP. The luminescent signal is proportional to amount of ATP present.
Using the CellTiter-Glo luminescent cell viability assay, the amount of cellular ATP was measured in the HepG2 cell line with complete culture medium following compound treatment for 40 hours. The assay was performed in opaque white Kalypsys 1536-well plates. In the screen, tamoxifen and doxorubicin were used as positive controls. Library compounds were measured for their ability to cause acute toxicity in the cell line, as reflected by a decrease in intracellular ATP levels, in a concentration-dependent manner. Data were normalized to the controls for basal activity (DMSO only) and 100% inhibition (100 uM tamoxifen). AC50 values were determined from concentration-response data modeled with the standard Hill equation.
qHTS protocol fo CellTiter Glo HepG2 cellular assay
[Step] [Parameter] [Value] [Description]
1. Reagent; 5 uL; 1500 HepG2 cells/well
2. Time; 5 hr; 37 °C incubation
4. Controls; 23 nL; Tamoxifen 0.34 uM to 100 uM & Doxorubicin 0.02 nM to 100 uM
5. Time; 40 hr; 37 °C incubation
6. Reagent; 5 uL; CellTiter Glo reagent
7. Time; 20 min; Room Temperature
8. Detection; Luminescence; Viewlux plate reader
Keywords: cell viability, cytotoxicity, HepG2 cell line, luminescence, NTPHTS, NTPHTS_NCGC, NIEHS, EPA, DSSTox, MLSMR, MLSCN, NIH Roadmap, qHTS, NCGC
(In general: In qHTS, concentration-response curves come from the screen itself.)
As to `CC(C)C(C)C`, the Potency is > 92 µM. Next, `O=[N+]([O-])c1ccc(CCO)cc1`: > 92 µM; `CCOc1ccc(NC(C)=O)cc1N`: > 92 µM; `COc1ccc(N)c(C)c1`: > 92 µM.

For the molecule `CC(=O)c1ccccc1[N+](=O)[O-]`, the Potency was > 92 µM. `C/C=C(/C)C#N`: the Potency is > 92 µM. For the molecule `C=CCCC`, the Potency is > 92 µM. Under `CCCCCCO` stands > 92 µM; under `Cc1ccccc1Br`, > 92 µM; under `CSc1ccc(C=O)cc1`, > 92 µM.

Regarding `CC(=O)C1(C)CC2=C(CCCC2(C)C)CC1C` (stereo not given), the Potency was > 92 µM. Consider `CCCCC(CC)CNCC(CC)CCCC` (stereo not given), for which the Potency is > 92 µM. In the case of `O=C(O)c1cc(Cl)cc(Cl)c1`, the Potency is > 92 µM. Regarding `CC(C)N(C)C`, the Potency was > 92 µM. Next, `CC(=O)Nc1ccccc1C`: > 92 µM. As for `CCC1CO1` (stereo not given), the Potency was > 92 µM. `NC(=O)c1ccccc1[N+](=O)[O-]`: the Potency was > 92 µM.

As for `NC=O`, the Potency is > 92 µM. On to `O=C(O)CCSSCCC(=O)O`, for which the Potency is > 92 µM. Under `CCC(C)=O` stands > 92 µM.

Turning to `Cc1ccccc1C(N)=O`, the Potency is > 92 µM.

Turning to `O=C(Cl)c1ccccc1[N+](=O)[O-]`, the Potency was > 92 µM. Regarding `OC(CCl)CCl`, the Potency is > 92 µM.

As for `C=CCCCCCCC=C`, the Potency was > 92 µM. Next, `Nc1ccccc1S(=O)(=O)O`: > 92 µM; `Nc1ccc([N+](=O)[O-])c(N)c1`: > 92 µM; `O=[N+]([O-])c1cc(C(F)(F)F)ccc1Cl`: > 92 µM. Under `Cc1ccco1` stands > 92 µM; under `O=Cc1ccc(Cl)cc1`, > 92 µM; under `CC(=C/C=C/C(C)=C/C=C/C=C(C)/C=C/C=C(C)/C=C/C(=O)O)/C=C/C(=O)O`, > 92 µM. With `Cc1ccc(C)c([N+](=O)[O-])c1`, the Potency is > 92 µM.

On to `CC(C)=CCC/C(C)=C/C=O`, for which the Potency was > 92 µM. In the case of `CCOCCO`, the Potency was > 92 µM.

Take `O=C1OC(=O)c2cc([N+](=O)[O-])ccc21`: the Potency is > 92 µM.

Consider `Cc1ccccc1C#N`, for which the Potency is > 92 µM.

For the molecule `FC(F)(F)c1ccccc1Cl`, the Potency was > 92 µM. `FB(F)F`: the Potency is > 92 µM. Next, `CCOc1cc(OCC)c(C(C)=O)cc1OCC`: > 92 µM; `O=C(O)c1ccccc1Cl`: > 92 µM; `COc1ccccc1[N+](=O)[O-]`: > 92 µM.
